HCMV inh = inhibitors of human cytomegalovirus. activity change, negative = inhibition, % at 57.5 µM. HFF cells, HCMV-luciferase reporter, 72 h; active compounds read low. 410,000 tested, 4.5% active; in the data active means activity change below about -60%; inconclusive means no clear call, values can overlap the other calls; inactive means above about -39%; further: on the % scale 0 is the no-effect control and ±100 the full control effect
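Two-dose cell screen: HFF monolayers treated with compounds and infected with luciferase-expressing HCMV at 1 PFU/cell, 72 h at 37C, then lysed for luciferase measurement.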
Pf growth 96h = inhibits malaria parasite growth, 96 h; Potency, µM (titrated, usually from 28.7 µM), for inactives: at the highest dose activity change, negative = inhibition, hits mostly inhibitors; 320,000 tested, 6.9% active; P. falciparum luciferase reporter growth, 96 h; further: potency means the concentration at half of the fitted maximal effect; on the % scale 0 is the no-effect control and ±100 the full control effect
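Delayed-death screen, second-generation endpoint: infected erythrocytes, 2% hematocrit, 0.05% parasitemia final; 96 hours at 37 C, 5% CO2; luciferase detection reagent; luminescence decrease equals reduced growth.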
Shiga toxin inh = blocks Shiga toxin action in Vero cells | 290,000 tested, 9.2% active | Vero cells, Shiga toxin protein synthesis inhibition reporter | AID 2315 | inhibition, % at 38.7 µM; in the data active means inhibition mostly above about 28%, no sharp cut-off; inactive means mostly below about 43%; further: 0% is about no effect
Pf growth 48h = inhibits P. falciparum growth in the first generation, 48 h; 310,000 tested, 5.9% active; AID 504832; Potency, µM (highest dose often 28.7 µM), for inactives: at the highest dose activity change, negative = inhibition, usual class: inhibitors; P. falciparum luciferase growth in erythrocytes, 48 h; further: potency means the concentration at half of the fitted maximal effect; on the % scale 0 is the no-effect control and ±100 the full control effect
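Luciferase-expressing P. falciparum in infected erythrocytes (2% hematocrit, 0.1% parasitemia final) in RPMI 1640/0.5% Albumax were exposed to compound for 48 hours at 37 C, 5% CO2; growth read as luminescence.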
HCV inhibitor = blocks hepatitis C virus; Huh7.5.1 HCVcc-Cre infection, luciferase reporter, 44 h; Potency, µM (highest dose often 41.8 µM), inactives show at the highest dose activity change, negative = inhibition, actives largely listed as inhibitors; 340,000 tested, 3.4% active; AID 651820; further: potency means the concentration at half of the fitted maximal effect; on the % scale 0 is the no-effect control and ±100 the full control effect
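Whole-lifecycle infectious HCVcc-Cre system; cells 1,000/well, compound then virus (~0.5 moi) added 4 h after plating, 44 h culture. Luciferase read 15 sec following 15 min substrate incubation, room temp.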
CHX counter = affects cycloheximide protein synthesis inhibition readout, counter-screen; cell reporter, cycloheximide protein synthesis inhibition counterscreen; max response, %; AID 2314; 300,000 tested, 12% active; in the data active means max response mostly above about 13%, no sharp cut-off; inactive means mostly below about 14%; further: read at 38.3 µM for the half of the compounds with a filed dose; 0% is about no effect
Active calls of the source: *; i = inactive; ? = inconclusive; / = no result shown. Only some compounds are listed: those with a hit (about 21% of all), similar ones and a draw of the others. Unless noted, the call rests on the fitted dose curve; in most records, active means well fitted inhibition curve with a large enough effect; inconclusive means small, poorly fitted or top-dose-only effect, or another doubt; inactive means no such curve, though single readings can be large or run the other way.

SMILES	HCMV inh	Pf growth 96h	Shiga toxin inh	Pf growth 48h	HCV inhibitor	CHX counter
O=C(Nc1cc(Cl)ccc1N1CCOCC1)c1cc2ccccc2o1	42.6	14.3%	-6.3	-16.7%	?	-2.5
O=C(O)CSc1nnnn1-c1ccc2c(c1)OCCO2	28.1	11.4%	-6.4	/	1.0%	-2.9
O=C(Nc1ccc(N2CCOCC2)cc1)c1cc2ccccc2o1	8.2	/	75.7*	104.3%	?	53.5*
COc1ccc(N2CCN(C(=O)NC34CC5CC(CC(C5)C3)C4)CC2)cc1	-8.6	5.22µM*	-15.5	/	?	-5.2
CCc1ccccc1NC(=O)c1cc2sccc2n1C	22.5	0.0%	42.3*	/	-26.2%	49.0*
CSc1nnc(-c2cccs2)n1-c1ccccc1	15.1	/	-9.9	-3.6%	?	-1.7
CC(C)(C)c1cc(-c2ccccc2)n[nH]1	-22.5	27.2%	33.7	18.5%	4.6%	15.4*
C=CCN(CC=C)C(=S)Nc1ccc2nsnc2c1	-4.3	?	59.6*	8.28µM*	2.4%	26.0*
CC(C)c1cc(Nc2cccc(O)c2)cc(C(C)C)c1O	/	11.7µM*	9.7	?	/	10.3
Cc1ccc(NC(=O)c2sc3ncn(CC(=O)N4CCOCC4)c(=O)c3c2C)c(Br)c1	64.7	11.7µM*	-4.8	17.8%	?	-5.5
O=C(NNc1cccc(Cl)n1)Nc1ccccc1	51.1	107.3%	-5.9	13.0%	?	3.2
Cc1nc(Cl)sc1C(=O)Nc1cccc(Cl)c1	55.4	?	/	-10.4%	-5.1%	30.6*
COc1cccc(C(=O)Nc2ccncc2)c1OC	-26.1	-4.8%	/	2.8%	?	0.7
C[C@H](N)C(=O)N[C@@H](C)P(=O)(O)O	/	-2.6%	/	-11.4%	/	/
CCn1cc(C(=O)N2CCCC(C(=O)c3ccc4ccccc4c3)C2)cn1 (centres undefined)	-13.1	-12.4%	-1.6	-26.2%	/	9.6
CCOc1ccccc1CN1CCN(C2CCSCC2)CC1CCO (centres undefined)	6.3	43.4%	-13.7	6.9%	7.8%	-2.2
COc1ccc(Cn2nnnc2C(C(C)C)N2CCN(c3ccccc3OC)CC2)cc1 (centres undefined)	-27.1	15.1%	-6.2	4.65µM*	?	7.7
Cc1cccc(OCC(=O)N(Cc2ccc(F)cc2)C2CCS(=O)(=O)C2)c1C (centres undefined)	?	-24.2%	-1.8	7.4%	15.5%	-5.5
CC1(C(=O)Nc2ccc3c(c2)OCCO3)CCN1C(=O)C1(c2ccc(Cl)cc2)CC1 (centres undefined)	-10.1	/	/	/	/	/
COc1ccc(CCNC(=O)c2c(N)n(CCN3CCOCC3)c3nc4ccccc4nc23)cc1OC	38.6	4.65µM*	-2.9	9.28µM*	?	-4.7
O=S(=O)(c1ccc(NC(=S)NCCc2ccccc2)cc1)N1CCOCC1	-24.1	-38.6%	-1.1	-22.4%	2.7%	-1.3
CC1=CC=CC2=NC(=O)CC(C)(C(=O)N(CC(=O)NC3CCCC3)c3ccc(F)cc3)N12 (centres undefined)	-82.2*	28.5%	-8.0	21.3%	-19.7%	-6.5
O=C(c1ccccc1)N1CCc2cc(CNS(=O)(=O)c3ccccc3Cl)ccc21	-78.1*	/	/	/	/	/
COc1ccc(OCc2ccc(-c3nc(C#N)c(NC(C)c4ccccc4)o3)o2)cc1 (centres undefined)	-14.0	/	/	/	/	/
O=C(N/N=C/c1cccc(C(F)(F)F)c1)c1ccccc1O	-39.7	?	120.9*	0.0%	14.7%	30.2*
SMILES	HCMV inh	Pf growth 96h	Shiga toxin inh	Pf growth 48h	HCV inhibitor	CHX counter
Cc1ccc(-c2c(C(=O)N/N=C/c3ccc(C)o3)nnn2-c2nonc2N)cc1	-9.0	2.33µM*	-5.1	?	-8.3%	-5.6
COc1cccc(CNC(=O)c2cc(S(=O)(=O)N3CCCCC3)ccc2C)c1	-28.2	/	/	/	/	/
C[C@@H]1CN([C@H](C)CO)C(=O)c2c(c3ccccc3n2C)-c2ccccc2CO[C@H]1CN(C)C(=O)CCC(F)(F)F	109.0	/	/	/	/	/
O=C(N/N=C/c1ccccn1)c1cc(-c2ccc3ccccc3c2)n[nH]1	-0.6	38.0%	31.7	?	14.9%	12.0
CC(C)(C)OC(=O)N(CCc1ccccc1)Cc1ccccc1OCc1ccc(NC(=O)C2CCC2)cc1	?	/	/	/	0.562µM*	/
C/C(=N/NC(=O)c1ccoc1C)C12CC3CC(CC(C3)C1)C2	-31.5	/	5.2	96.2%	6.8%	38.6*
Nc1cc(Cc2ccccc2)ccc1O	?	/	/	/	10.9%	/

Screens as filed in PubChem.
